About 3,300 (8.5%) of roughly 39,000 compounds were called active. The sample holds actives, similar compounds and a random draw of the others, so the mix is not that of the screen.
What follows are molecules tested on HepG2 (assay: cytotoxicity call (relative viability < 0.9)). Details: 10 µM.

Compound	cytotoxicity call
C[C@@H]1CN([C@@H](C)CO)C(=O)c2cc(NS(=O)(=O)c3ccc(F)cc3)ccc2O[C@@H](C)CCCCO[C@@H]1CN(C)CC1CCCCC1	inactive
CC1(C)S[C@H]2[C@@H](NC(=O)[C@@H](N)c3ccccc3)C(=O)N2[C@@H]1C(=O)O	active
COc1cc(C(=O)OCCCN2CCCN(CCOC(=O)c3cc(OC)c(OC)c(OC)c3)CC2)cc(OC)c1OC	inactive
Cc1ccc(S(=O)(=O)N(C)C[C@H]2OCCCC[C@H](C)Oc3ccc(NC(=O)NC4CCCCC4)cc3C(=O)N([C@H](C)CO)C[C@H]2C)cc1	inactive
O=C(C[C@H]1C[C@@H]2c3cc(NC(=O)NC4CCCC4)ccc3O[C@@H]2[C@@H](CO)O1)NCc1ccc(-c2ccccc2)cc1	active
C[C@@H]1CN([C@@H](C)CO)C(=O)Cc2cc(NC(=O)Nc3ccc(C(F)(F)F)cc3)ccc2O[C@@H]1CN(C)Cc1ccc(C(=O)Nc2ccccc2N)cc1	active
Cc1ccc(S(=O)(=O)N(C)C[C@@H]2Oc3cc(C#Cc4ccncc4)ccc3S(=O)(=O)N([C@@H](C)CO)C[C@H]2C)cc1	active
C[C@@H]1CN([C@@H](C)CO)C(=O)Cc2cc(NS(=O)(=O)c3cn(C)cn3)ccc2O[C@H]1CN(C)Cc1ccc2c(c1)OCO2	inactive
C=CCOC(=O)[C@@H]1[C@H]2C(=O)O[C@H](c3ccccc3)[C@H](c3ccccc3)N2[C@H](c2ccc(OCCOC(=O)[C@H]3C[C@H]4C(=O)N[C@@H](CC(C)C)C(=O)N4[C@H]3c3cccc(OCCO)c3)cc2)[C@@]12C(=O)Nc1ccccc12	inactive
COc1ccc(NC(=O)N(C)C[C@@H]2Oc3ccc(NS(=O)(=O)c4c(C)noc4C)cc3C(=O)N([C@@H](C)CO)C[C@@H]2C)cc1	active
CC(C)NC(=O)N(C)C[C@H]1OCCCC[C@H](C)Oc2ccc(NC(=O)Nc3cccc4ccccc34)cc2C(=O)N([C@H](C)CO)C[C@@H]1C	inactive
COCC#Cc1cnc2c(c1)C(=O)N([C@@H](C)CO)C[C@@H](C)[C@@H](CN(C)C(=O)CCN1CCCCC1)O2	inactive
C[C@@H]1CN([C@H](C)CO)C(=O)c2cc(NC(=O)c3ccccc3)ccc2O[C@@H](C)CCCCO[C@H]1CN(C)C(=O)Nc1ccc(C(F)(F)F)cc1	inactive
O=c1nc[nH]c2c1ncn2[C@@H]1C[C@@H](O)[C@H](CO)O1	inactive
COc1cc(-c2coc3cc(O[C@@H]4O[C@H](CO)[C@@H](O)[C@H](O)[C@H]4O)c(OC)c(O)c3c2=O)cc(O)c1OC	inactive
COc1ccc(NC(=O)Nc2ccc3c(c2)C(=O)N([C@H](C)CO)C[C@@H](C)[C@H](CN(C)C(=O)Nc2ccc(C(F)(F)F)cc2)OCCCC[C@@H](C)O3)cc1	inactive
C[C@H](CO)N1C[C@H](C)[C@H](CN(C)Cc2ccc(C(=O)Nc3ccccc3N)cc2)Oc2ccc(NS(=O)(=O)c3cn(C)cn3)cc2CC1=O	inactive
C[C@@H]1CCCCO[C@@H](CN(C)CC2CC2)[C@@H](C)CN([C@H](C)CO)C(=O)c2cc(NC(=O)Nc3cccc4ccccc34)ccc2O1	inactive
C[C@H]1CN([C@@H](C)CO)C(=O)c2cccc(NC(=O)c3nc4ccccc4s3)c2O[C@@H]1CN(C)CC1CCCCC1	inactive
COc1ccc(S(=O)(=O)Nc2ccc3c(c2)C(=O)N([C@@H](C)CO)C[C@H](C)[C@H](CN(C)Cc2ccc4c(c2)OCO4)OCCCC[C@H](C)O3)cc1	inactive
C=CCN(Cc1ccccc1)C(=O)[C@@H]1N(c2c(Cl)cccc2CO)C(=O)[C@@H]2[C@H](C(=O)O)[C@@H]3C=C[C@@]21O3	inactive
Cc1cc(C)nc(C#N)n1	inactive
C[C@@H]1CN([C@H](C)CO)C(=O)c2cccc(NC(=O)Nc3cccc4ccccc34)c2O[C@@H]1CN(C)Cc1ccc(Oc2ccccc2)cc1	inactive
O=C(NCCCN1CCOCC1)[C@H]1[C@@H]2C=C[C@@]3(CN(Cc4cccs4)C(=O)[C@@H]13)O2	inactive

Compound	cytotoxicity call
COc1ccc(S(=O)(=O)N(C)C[C@@H]2Oc3ccc(NC(=O)NC(C)C)cc3CC(=O)N([C@@H](C)CO)C[C@H]2C)cc1	inactive
C[C@@H]1CCCCO[C@@H](CN(C)Cc2ccc(C(F)(F)F)cc2)[C@H](C)CN([C@H](C)CO)C(=O)c2cc(NC(=O)Nc3ccccc3)ccc2O1	active
COc1ccc(S(=O)(=O)Nc2ccc3c(c2)CC(=O)N([C@H](C)CO)C[C@@H](C)[C@@H](CN(C)C)O3)cc1	active
CO[C@H]1CN(C)C(=O)c2ccc(NC(=O)C3CC3)cc2OC[C@H](C)N(C(=O)Cc2ccccn2)C[C@@H]1C	inactive
OCc1cccnc1	inactive
Cc1noc(C)c1S(=O)(=O)Nc1ccc2c(c1)CC(=O)N([C@H](C)CO)C[C@@H](C)[C@@H](CN(C)S(C)(=O)=O)O2	inactive
CC(C)C#Cc1cnc2c(c1)C(=O)N([C@@H](C)CO)C[C@H](C)[C@H](CN(C)S(=O)(=O)c1cn(C)cn1)O2	inactive
C[C@@H]1CCCCO[C@H](CN(C)C)[C@H](C)CN([C@H](C)CO)C(=O)c2cc(NC(=O)Nc3cccc4ccccc34)ccc2O1	inactive
O=C(O)CCC(=O)Nc1ccccn1	inactive
COC(=O)C1=C(C#N)NC(C)=C(C(=O)OC(C)C)C1c1cccc([N+](=O)[O-])c1 (configuration not stated)	active
Nc1ccc(O)cc1	active
COc1ccc(NC(=O)Nc2ccc3c(c2)C(=O)N([C@H](C)CO)C[C@H](C)[C@H](CN(C)C(=O)CCC(F)(F)F)OCCCC[C@H](C)O3)cc1	inactive
COc1ccc(CCNC(=O)[C@@]2(Cc3ccccc3I)c3ccccc3C(=O)N(Cc3ccccc3OC)[C@H]2c2ccc(CO)cc2)cc1	inactive
C[C@H]1CN([C@@H](C)CO)C(=O)Cc2cc(NC(=O)Cc3cn(C)c4ccccc34)ccc2O[C@H]1CN(C)Cc1ccc(Oc2ccccc2)cc1	active
C[C@@H]1CCCCO[C@H](CN(C)Cc2ccncc2)[C@@H](C)CN([C@H](C)CO)C(=O)c2cc(NC(=O)C3CCCCC3)ccc2O1	inactive
COc1ccc2c3c([nH]c2c1)[C@H](CO)N(C[C@]13CCN(CC1)C(=O)Nc1cccc(c1)F)C(=O)c1ccc(cc1)F	inactive
C[C@@H]1CCCCO[C@@H](CN(C)C(=O)C2CCCCC2)[C@@H](C)CN([C@@H](C)CO)C(=O)c2cc(NC(=O)Nc3ccc(F)cc3)ccc2O1	inactive
C[C@H](CO)N1C[C@H](C)[C@@H](CN(C)Cc2ccc(Cl)c(Cl)c2)Oc2ccc(NC(=O)Cn3cnnn3)cc2C1=O	inactive
C[C@H](CO)N1C[C@H](C)[C@@H](CN(C)S(C)(=O)=O)Oc2ccc(NC(=O)C3CCCCC3)cc2CC1=O	inactive
O=[N+]([O-])c1ccc(/C=C/CN(C/C=C/c2ccc([N+](=O)[O-])cc2)CCCCNS(=O)(=O)c2cccc3cnccc23)cc1	inactive
C[C@@H]1CN([C@@H](C)CO)C(=O)CCCn2nncc2CO[C@H]1CN(C)Cc1ccc(C(=O)Nc2ccccc2N)cc1	inactive
O=C(/C=C/c1ccc(O)c(O)c1)O[C@H]([C@H](OC(=O)/C=C/c1ccc(O)c(O)c1)[C@H](OC(=O)/C=C/c1ccc(O)c(O)c1)C(=O)O)[C@@H](OC(=O)/C=C/c1ccc(O)c(O)c1)C(=O)O	inactive
C[C@@H]1CN([C@H](C)CO)C(=O)Cc2cc(NC(=O)CCCCCC(=O)Nc3ccccc3N)ccc2O[C@@H]1CN(C)CC1CCCCC1	inactive
C[C@@H]1CCCCO[C@@H](CN(C)CC2CCCCC2)[C@@H](C)CN([C@@H](C)CO)C(=O)c2cc(NS(=O)(=O)c3ccccc3)ccc2O1	inactive
